Compounds without any hit were thinned out: in the full panel of roughly 83,000, 20% have a hit.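 Single-dose data. Exposure time 48 hours. Values below 10 considered active.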 Values without a mark were called inactive. Active and inactive are the calls of the source.

Test systems include HCT-15 colon; HT29 colon; SNB-75 CNS; SNB-19 CNS; U251 CNS; PC-3 prostate; SK-MEL-5 melanoma; UACC-62 melanoma; LOX IMVI melanoma; SK-MEL-28 melanoma; SK-MEL-2 melanoma; EKVX NSCLC; SN12C renal; UO-31 renal; TK-10 renal; ACHN renal; CAKI-1 renal; A498 renal; CCRF-CEM leukemia; MOLT-4 leukemia.
What all share (assay): NCI-60 one-dose screen, 48 h (100 = growth as untreated, 0 = no growth, -100 = all killed)
What all share (details): 10 µM unless noted

In the case of `O=S(=O)(NCCCNc1nccc(-c2[nH]c(-c3ccccc3)nc2-c2ccc(F)c(O)c2)n1)c1cccc2ccccc12`, the growth in the test with HCT-15 colon is 39.4%; in the test on HT29 colon, 101%; with SNB-75 CNS, 75.4%; in the test on SNB-19 CNS, 76.5%; with U251 CNS, 50.5%; in the test on PC-3 prostate, 52.8%. Besides, the growth with SK-MEL-5 melanoma is 34.1%; in the test with UACC-62 melanoma, 26.3%; with LOX IMVI melanoma, 31.9%; in the test on SK-MEL-28 melanoma, 54.3%; in the test on SK-MEL-2 melanoma, 17.1%; in the test on EKVX NSCLC, 82%. Further, the growth in the test with SN12C renal was 63.2%; in the test with UO-31 renal it was 75.2%; in the test on TK-10 renal, 72.5%; with ACHN renal it was 59.6%; with CAKI-1 renal it was 77.2%; in the test on A498 renal it was 73.1%. In addition, the growth in the test with CCRF-CEM leukemia was 17%; in the test with MOLT-4 leukemia, 31.4%.

Take `N#CC1=C2NCCCNc3oc(nc3C#N)Cc3ccccc3CC(=N1)O2`: the growth in the test on HCT-15 colon is 74.8%; in the test with HT29 colon it was 102%; in the test with SNB-75 CNS it was 92%; in the test with SNB-19 CNS, 93.2%; with U251 CNS, 96.1%; in the test on PC-3 prostate, 91.9%. The growth was 99.1% in the test with SK-MEL-5 melanoma; 87.5% with UACC-62 melanoma; 8.01% (active) with LOX IMVI melanoma; 102% in the test on SK-MEL-28 melanoma; 93.9% in the test on SK-MEL-2 melanoma; 99.5% with EKVX NSCLC. The growth in the test on SN12C renal was 105%; with UO-31 renal it was 72.9%; in the test on TK-10 renal, 106%; with ACHN renal it was 87.4%; with CAKI-1 renal it was 77.3%; in the test with A498 renal, 95.5%. In addition, the growth in the test on CCRF-CEM leukemia is 30.4%; in the test on MOLT-4 leukemia, 84.1%.

In the case of `O=C(CCCCCCNC(=O)C(O)(O)C(F)(F)F)Nc1ncc(-c2ccc(Br)cc2)s1`, the growth with HCT-15 colon was 3.85% (active); in the test with HT29 colon, 1.78% (active); in the test with SNB-75 CNS it was 35.9%; with SNB-19 CNS it was 2.52% (active); in the test with U251 CNS, -35.4% (active); in the test on PC-3 prostate, 10.5%. The growth in the test on SK-MEL-5 melanoma is -70.3% (active); in the test on UACC-62 melanoma it was -52.1% (active); in the test with LOX IMVI melanoma, -89.7% (active); in the test with SK-MEL-28 melanoma, 3.46% (active); with SK-MEL-2 melanoma it was -27.3% (active); with EKVX NSCLC, 21.5%. Moreover, the growth is 0.547% (active) with SN12C renal; -26.1% (active) with UO-31 renal; -20.2% (active) in the test on TK-10 renal; -32.1% (active) with ACHN renal; -32.8% (active) in the test on CAKI-1 renal; -41.2% (active) with A498 renal. For the same compound, the growth is 18.4% in the test on CCRF-CEM leukemia and 4.21% (active) in the test on MOLT-4 leukemia.

On to `NC(=S)n1c(=O)n(-c2cccc(C(F)(F)F)c2)c(=O)c2cc(-c3ccc(F)cc3F)ccc21`, for which the growth in the test with HCT-15 colon is 9.27% (active); with HT29 colon, 37.4%; in the test with SNB-75 CNS, -24.9% (active); with SNB-19 CNS, 15.6%; in the test with U251 CNS it was 9.68% (active); in the test with PC-3 prostate it was 0.986% (active). Besides, the growth was -57.3% (active) with SK-MEL-5 melanoma; -3.3% (active) with UACC-62 melanoma; -46.5% (active) in the test with LOX IMVI melanoma; 23% in the test with SK-MEL-28 melanoma; -29.1% (active) with SK-MEL-2 melanoma; 5.19% (active) in the test with EKVX NSCLC. Also, the growth in the test with SN12C renal was -3.03% (active); in the test with UO-31 renal, 6.1% (active); with TK-10 renal, 7.56% (active); with ACHN renal, -0.456% (active); in the test on CAKI-1 renal, -13.5% (active); in the test on A498 renal it was -18.8% (active). Besides, the results for the growth in the test with CCRF-CEM leukemia and with MOLT-4 leukemia were 18% and 0.58% (active), respectively.

Consider `COc1ccc(/C(=N\NC(N)=S)c2ccc(Cl)cc2)cc1OC`, for which the growth in the test with HCT-15 colon is 16%; in the test on HT29 colon it was -1.79% (active); with SNB-75 CNS, -8.75% (active); in the test with SNB-19 CNS it was 24.1%; in the test with U251 CNS, 22.4%; in the test on PC-3 prostate, 36.4%. The growth with SK-MEL-5 melanoma was 21.9%; in the test on UACC-62 melanoma it was 18.9%; in the test with LOX IMVI melanoma, 40.5%; in the test on SK-MEL-28 melanoma, 47.6%; with SK-MEL-2 melanoma it was -23.8% (active); with EKVX NSCLC it was 50.8%. Further, the growth was 29% with SN12C renal; 34.5% in the test on UO-31 renal; 83.3% in the test with TK-10 renal; 42.3% in the test with ACHN renal; 31.2% in the test on CAKI-1 renal; -4.86% (active) in the test with A498 renal. In addition, the figures for the growth in the test on CCRF-CEM leukemia and in the test on MOLT-4 leukemia were 25.6% and 29.5%, respectively.

Take `C#Cc1nc(/C=C\CCCCCCC(=O)NO)cs1`: the growth was 65.6% in the test with HCT-15 colon; 55% with HT29 colon; -57.7% (active) in the test on SNB-75 CNS; 71.6% with SNB-19 CNS; 70.6% with U251 CNS; 66.9% in the test with PC-3 prostate. In addition, the growth is 31.9% in the test on SK-MEL-5 melanoma; 31.2% with UACC-62 melanoma; -82% (active) in the test on LOX IMVI melanoma; 54.1% with SK-MEL-28 melanoma; 92.1% in the test on SK-MEL-2 melanoma; 82.9% in the test with EKVX NSCLC. Besides, the growth with SN12C renal was 80.9%; with UO-31 renal it was -76.2% (active); with TK-10 renal it was 42%; in the test with ACHN renal it was 11.3%; in the test on CAKI-1 renal it was -20.2% (active); in the test with A498 renal it was 34.2%. Moreover, the growth was -40.5% (active) in the test with CCRF-CEM leukemia and -24.6% (active) in the test on MOLT-4 leukemia.

For `COc1cc(-c2nc(-c3ccccc3)[nH]c2-c2ccnc(NCCCNS(=O)(=O)c3ccc(C)cc3)n2)ccc1F`, the growth in the test on HCT-15 colon was 62.9%; with HT29 colon, 69.5%; with SNB-75 CNS, 105%; in the test on SNB-19 CNS it was 104%; with U251 CNS, 88.6%; in the test with PC-3 prostate, 55%. Besides, the growth is 84.4% with SK-MEL-5 melanoma; 97.5% in the test on UACC-62 melanoma; 83.4% in the test on LOX IMVI melanoma; 101% with SK-MEL-28 melanoma; 104% in the test with SK-MEL-2 melanoma; 74.5% in the test on EKVX NSCLC. The growth in the test on SN12C renal was 89.3%; with UO-31 renal, 78.6%; in the test on TK-10 renal it was 123%; in the test with ACHN renal, 84.6%; in the test on CAKI-1 renal, 105%; with A498 renal it was 84.1%. Also, the results for the growth in the test with CCRF-CEM leukemia and in the test on MOLT-4 leukemia were 56.9% and 45.1%, respectively.

Source of the values: PubChem BioAssay (NCI).
